This is a sample that favours compounds with a hit; in the whole collection about 1.1% have one here.
GalR3 antag: GalR3 antagonists in HEK293 cells, primary screen, cell-based, fluorescence readout. inhibition, % at 3 µM. AID 651719, 2012. HEK293 GalR3-CNG cAMP membrane potential fluorescence; galR3 body fused to GalR1 C-terminus. hit rate 0.44% among 360,000. Galanin receptor type 3 (Homo sapiens), O60755;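 active means inhibition above the screen-wide average plus 3 SD, cut at about 13% in these data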;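 further: forskolin and galanin both at EC90 stimulate the cells; cAMP rise reported by CNG channel membrane potential dye signal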
NCOA2 inhibitor: inhibition of GAL4-SRC2 driven luciferase reporter, primary screen, SRC2 inhibitor project, cell-based, luminescence; hit rate 0.17% among 370,000; Nuclear receptor coactivator 2 (Homo sapiens), Q15596; AID 651957, 2012; HEK293 GAL4-SRC2 luciferase reporter; inhibition, % at 9 µM;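 active means inhibition above the mean inhibition of all tested compounds plus 3 SD, set per campaign, cut at about 52% in these data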
Target sequence (Q15596 whole entry, looked up, the tested form may be a part): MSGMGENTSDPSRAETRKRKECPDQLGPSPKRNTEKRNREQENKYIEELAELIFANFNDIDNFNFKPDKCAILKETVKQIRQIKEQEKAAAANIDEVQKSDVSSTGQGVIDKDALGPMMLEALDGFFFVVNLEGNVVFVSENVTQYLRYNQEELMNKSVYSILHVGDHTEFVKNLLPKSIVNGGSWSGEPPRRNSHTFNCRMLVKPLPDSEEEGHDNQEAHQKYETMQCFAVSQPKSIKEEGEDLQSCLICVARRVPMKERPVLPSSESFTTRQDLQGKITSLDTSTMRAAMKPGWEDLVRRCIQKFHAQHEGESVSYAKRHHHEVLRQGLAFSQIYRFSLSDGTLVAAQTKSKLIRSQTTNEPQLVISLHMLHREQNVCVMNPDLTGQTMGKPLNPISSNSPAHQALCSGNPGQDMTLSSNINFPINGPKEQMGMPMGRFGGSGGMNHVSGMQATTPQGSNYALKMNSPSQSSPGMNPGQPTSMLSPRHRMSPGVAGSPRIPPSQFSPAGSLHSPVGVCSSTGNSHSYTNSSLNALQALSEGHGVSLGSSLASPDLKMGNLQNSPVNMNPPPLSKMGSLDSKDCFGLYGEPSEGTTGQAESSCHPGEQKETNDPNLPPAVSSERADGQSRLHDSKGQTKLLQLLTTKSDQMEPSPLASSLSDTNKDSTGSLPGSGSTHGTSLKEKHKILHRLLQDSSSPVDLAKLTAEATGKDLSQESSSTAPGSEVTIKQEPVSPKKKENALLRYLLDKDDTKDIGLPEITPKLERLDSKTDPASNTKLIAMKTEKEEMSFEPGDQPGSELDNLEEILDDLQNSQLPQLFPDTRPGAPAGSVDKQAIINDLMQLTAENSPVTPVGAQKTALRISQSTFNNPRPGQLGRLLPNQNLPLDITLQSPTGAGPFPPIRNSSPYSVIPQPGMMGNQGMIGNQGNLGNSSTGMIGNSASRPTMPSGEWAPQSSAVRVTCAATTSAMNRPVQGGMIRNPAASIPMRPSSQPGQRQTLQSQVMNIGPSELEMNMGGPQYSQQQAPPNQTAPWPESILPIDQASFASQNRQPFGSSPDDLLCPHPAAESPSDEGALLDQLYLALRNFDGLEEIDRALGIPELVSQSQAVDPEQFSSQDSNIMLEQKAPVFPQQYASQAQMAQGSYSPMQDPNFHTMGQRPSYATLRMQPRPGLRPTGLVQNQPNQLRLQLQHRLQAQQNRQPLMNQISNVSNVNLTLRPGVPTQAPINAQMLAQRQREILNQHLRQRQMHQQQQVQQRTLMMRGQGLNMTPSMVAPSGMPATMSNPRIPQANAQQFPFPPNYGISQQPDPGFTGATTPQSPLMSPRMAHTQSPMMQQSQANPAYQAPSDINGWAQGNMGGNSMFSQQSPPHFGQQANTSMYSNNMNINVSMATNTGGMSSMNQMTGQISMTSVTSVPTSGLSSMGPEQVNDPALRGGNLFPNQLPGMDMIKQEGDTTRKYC
NR5A2 inv ag: LRH-1 (NR5A2) inverse agonists, primary screen, cell-based, luminescence, HEK293T, StAR-luciferase reporter; Nuclear receptor subfamily 5 group A member 2 (Homo sapiens), O00482; LRH-1 transfected, 24 h; inhibition, % at 3.6 µM; hit rate 0.13% among 360,000; AID 602396, 2012;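 active means inhibition above the mean inhibition of all tested compounds plus 3 SD, cut at about 73% in these data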
NR2F2 inh: NR2F2 transcriptional activity inhibitors, primary screen, cell-based, luciferase reporter, HEK293T, luminescence; COUP transcription factor 2 (Homo sapiens), P24468; HEK293T NGFI-A luciferase reporter; inhibition, % at 8.6 µM; hit rate 0.7% among 370,000; AID 686940, 2013;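 active means inhibition above a per-plate cutoff, mean inhibition of test wells between control levels plus 3 SD, cut at about 38% in these data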;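 further: cells cotransfected with COUP-TFII expression vector driving the NGFI-A reporter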
NCOA3 inh: SRC3 coactivator transcriptional activity inhibitors, primary screen, cell-based, luminescence; inhibition, % at 3.6 µM; HEK293 GAL4-SRC3 luciferase reporter; AID 588352, 2011; hit rate 0.17% among 360,000; Nuclear receptor coactivator 3 (Homo sapiens), Q9Y6Q9;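 active means inhibition above a per-campaign cutoff, the mean of all compounds plus 3 SD, cut at about 60% in these data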;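 further: higher means less SRC3-driven luciferase light from the GAL4 reporter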
SRC1 inh: SRC1 coactivator transcriptional activity inhibitors, primary screen, cell-based, luminescence | Nuclear receptor coactivator 1 (Homo sapiens), Q15788 | HEK293 GAL4-SRC1 luciferase reporter | inhibition, % at 3.6 µM | hit rate 0.12% among 360,000;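 active means inhibition above the campaign mean plus 3 SD, with each screening campaign given its own cutoff, cut at about 60% in these data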
GalR3 antag conf: GalR3 antagonist hit confirmation, cell-based, fluorescence, triplicate; shares compounds with GalR3 antag; HEK293 GalR3 CNG cAMP biosensor, membrane potential fluorescence; galR3 fused to GalR1 carboxy tail; challenged with forskolin and galanin at EC90; inhibition, % at 3 µM; hit rate 59% among 1,600; AID 652245, 2013;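 active means inhibition above the primary screen's cutoff, the mean inhibition of all screened compounds plus 3 SD, cut at about 13% in these data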
CNG parental: nonspecific cAMP agonists in parental HEK-CNG cells, counter-screen for GalR3 antagonist project, cell-based, fluorescence, high throughput; shares compounds with GalR3 antag; HEK293-CNG parental cells, cAMP membrane potential fluorescence; normalised: DMSO wells 0%, forskolin wells 100%; activation, % at 3 µM; hit rate 10% among 1,600; AID 652268, 2013; in the data active means activation above about 1.3%
Each line names hits and unclear results; the compound was inactive in the other large screens (follow-up assays come after a bar, where shown).

C=C1C(=O)O[C@@H]2C[C@@H](C)[C@@H]3C4OC4C(=O)[C@@]3(C)[C@@H](O)[C@H]12 (some centres undefined)	NCOA2 inhibitor 77.5, NR2F2 inh 68.2
CC(=O)O[C@H]1[C@H]2O[C@]23[C@@H]2CC[C@]4(O)C[C@@H](O)CC[C@]4(C)C2CC[C@]3(C)[C@H]1c1ccc(=O)oc1 (some centres undefined)	NR5A2 inv ag 99.6, NCOA3 inh 88.6, SRC1 inh 86.2 (no result: GalR3 antag, NCOA2 inhibitor, NR2F2 inh)
O=c1[nH]c2ccccc2n1C1CCN(C(c2cccs2)c2nnnn2Cc2ccccc2)CC1 (centres undefined)	none
NP(=O)(Oc1ccc(Cl)cc1)Oc1ccc(Cl)cc1	none
C[C@@H]1CN([C@H](C)CO)C(=O)CCCn2cc(nn2)CO[C@H]1CN(C)C(=O)Oc1cccc2ccccc12	none
Cc1cc([N+](=O)[O-])c2ccccc2[n+]1[O-]	SRC1 inh 62.6 (no result: GalR3 antag, NCOA2 inhibitor, NR2F2 inh)
O=C(Nc1ccc(OC(=O)N2CCCC2)cc1)N1CCOCC1	none
CC12CCC(O)CC1CCC1C2CCC2(C)C(C3=CC(=O)OC3)C(O)CC12O (centres undefined)	NR5A2 inv ag 85.9, NR2F2 inh 50.8, NCOA3 inh 67.3
C[C@H]1CCC[C@@H](O)CCC/C=C/c2cc(O)cc(O)c2C(=O)O1	NCOA3 inh 63.8
C=C(CC1CC(O)[C@]2(C)OC3CC4OC5C[C@]6(C)O[C@]7(C)CCC8OC9C[C@]%10(C)OC%11C(C)=CC(=O)OC%11CC%10OC9C[C@@H](C)C8OC7CC6O[C@]5(C)C/C=C\C4OC3CC2O1)C(=O)O (some centres undefined)	none
CCCC[C@@H](C)C[C@@H](C)C(=O)N(C)[C@@H](CC(C)C)C(=O)N[C@H](C(=O)N(C)[C@H](C(=O)N1C[C@@H](O)C[C@H]1C(=O)N1C(=O)C=C[C@@H]1C)C(C)C)C(C)OC(C)=O (some centres undefined)	NR5A2 inv ag 75.3 (no result: GalR3 antag, NCOA2 inhibitor, NR2F2 inh)
COC(=O)[C@@H]1N=C(c2ccc(OC)cc2)O[C@]12C(=O)N(Cc1ccccc1)c1ccccc12	none (no result: NCOA3 inh, SRC1 inh)
COC(=O)C1CN(C#N)N(c2ccc(Cl)cc2)C12c1ccccc1-c1ccccc12 (centres undefined)	NCOA3 inh 72.6 (no result: GalR3 antag, NCOA2 inhibitor, NR2F2 inh)
C[C@H]1[C@@H](OS(=O)(=O)O)C[C@@H]2C[C@H]([C@@H](O)c3cc(=O)[nH]c(=O)[nH]3)NC3=NC[C@H]1N32	NR5A2 inv ag 99.5 (no result: GalR3 antag, NCOA2 inhibitor, NR2F2 inh)
O=C(CN1C(=O)[C@@H](Cc2ccc(O)cc2)N=C(c2ccccc2)c2ccccc21)NC1CCCCC1	none (no result: GalR3 antag, NR5A2 inv ag, NCOA3 inh, SRC1 inh)
COC(=O)N1Cc2ccccc2-n2nncc2C1	none
Clc1cc(Cl)cc(CN2Cc3ccccc3-n3nncc3C2)c1	none (no result: GalR3 antag, NR5A2 inv ag, NCOA3 inh, SRC1 inh)
O=C1NC(=O)C(C2CCOC2=O)N1 (centres undefined)	none
CC12CC[C@H]3[C@@H](CCC4(O)C[C@H](O)CCC34/C=N/NC(=O)Cc3ccccc3)C1(O)CCC2C1=CC(=O)OC1 (some centres undefined)	none
CCOC(=O)[C@]12Cc3ccccc3[C@H]1N(C(C)C)C(=O)c1ccccc12	none (no result: NCOA3 inh, SRC1 inh)
O=[N+]([O-])c1ccc(N(CCO)CCO)c2c1no[n+]2[O-]	NCOA2 inhibitor 57.6, NR5A2 inv ag 83.5, NCOA3 inh 67.3
CC=CC(C)=CC(C)C(=O)CC(O)CC1CC(=O)NC(=O)C1 (centres undefined)	NR2F2 inh 39.4
C=C1C(=O)OC2CC(C)C3C=CC(=O)C3(C)C(O)C12 (centres undefined)	NR5A2 inv ag 80.6 (no result: GalR3 antag, NCOA2 inhibitor, NR2F2 inh)
C[C@H]1CCC[C@H](O)CCCCCc2cc(O)cc(O)c2C(=O)O1	none
CN1C2CCC1CC(OC(c1ccccc1)c1ccc(Cl)cc1)C2 (centres undefined)	none (no result: NR5A2 inv ag, NCOA3 inh, SRC1 inh)
COc1ccc(CN2CCN(C(=O)COc3ccc4ccccc4c3)CC2)c(OC)c1	none
CC(C)C[C@H]1COc2cc(N3CCN(C)CC3)ccc2S(=O)(=O)N1	none (no result: NCOA3 inh, SRC1 inh)
Cc1nc2c(=O)n(C)c(=O)nc-2n(C)n1	NCOA2 inhibitor 74.7, NR5A2 inv ag 94.8, NR2F2 inh 64.4, NCOA3 inh 91.6, SRC1 inh 86.6
CC[C@H](C)[C@@H]1NC(=O)CNC(=O)c2csc(n2)[C@H](C(C)(C)O)OC(=O)C(C)(C)[C@H](CCCC(C)(Cl)Cl)OC(=O)c2csc1n2	none
Cc1ccc2n1Cc1cnnn1-c1ccccc1-2	none
Cc1ccc(C[n+]2c(-c3ccc(C)cc3)cc(-c3ccc(C)cc3)cc2-c2ccc(C)cc2)cc1	NR5A2 inv ag 95.3, NCOA3 inh 82.6, SRC1 inh 68.4 (no result: GalR3 antag, NCOA2 inhibitor, NR2F2 inh)
COC(=O)C1=C[C@H]([C@@H](C)[C@H](OC)c2ccccc2Br)[C@@H]2[C@H]1c1ccccc1N2C	none (no result: GalR3 antag, NR5A2 inv ag, NCOA3 inh, SRC1 inh)
CCOC(=O)[C@]12Cc3c(cc(OC)c(OC)c3OC)[C@H]1N(C1CCCCC1)C(=O)c1ccccc12	NR2F2 inh 59.9 (no result: NCOA3 inh, SRC1 inh)
COc1cc2cc(C(=O)N3CC(COS(C)(=O)=O)c4ccc(O)cc43)[nH]c2c(OC)c1OC (centres undefined)	NCOA3 inh 94.5, SRC1 inh 89.6 (no result: GalR3 antag, NCOA2 inhibitor, NR2F2 inh)
C=C1C(=O)O[C@H]2C[C@@H](C)[C@@H]3C=CC(=O)[C@@]3(C)C[C@H]12	NCOA2 inhibitor 72.3 (no result: NR5A2 inv ag, NCOA3 inh, SRC1 inh)
COc1ccc(-[n+]2c(-c3ccccc3)cc(-c3ccc(C)cc3)cc2-c2ccccc2)cc1	NR5A2 inv ag 86.2, NR2F2 inh 76.9, NCOA3 inh 78.5, SRC1 inh 66.1
COc1ccc(C2=CC(c3ccc4c(c3)OCO4)c3c(c4ccccc4oc3=O)O2)cc1OC (centres undefined)	GalR3 antag 36.2 | GalR3 antag conf 42.1 | CNG parental inactive
C[C@H]1CCC/C=C/C2C[C@H](O)CC2[C@H](O)/C=C/C(=O)O1 (some centres undefined)	NR5A2 inv ag 89.3, NCOA3 inh 66.9 (no result: GalR3 antag, NCOA2 inhibitor, NR2F2 inh)

High-throughput results: PubChem BioAssay, The Scripps Research Institute Molecular Screening Center
